A selection: hits, their analogues and other compounds. The true share with any hit is near 3.6%.
Myeloid diff 2: compounds promoting myeloid differentiation; ER-HoxA9 myeloid progenitors, lysozyme-GFP differentiation, flow cytometry; calls only at 10 µM; 1% of 360,000 active;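 active means normalized GFP-positive differentiation at or above the plate's own cutoff, the solvent-only control mean plus 3 SD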;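 further: cells exposed to compound for four days before flow analysis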
NadD block: blocks S. aureus nicotinate mononucleotide adenylyltransferase. purified NadD enzyme, colorimetric absorbance read-out. inhibition, % at 20 µM. 0.78% of 360,000 active. AID 602399; in the data active means inhibition above about 26%
CRFBP-R2 block: CRF-BP/CRF-R2 complex antagonism. HEK293 CRF-R2/CRF-BP, CRF-induced calcium fluorescence. inhibition, % at 11.8 µM. 0.59% of 350,000 active;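 active means inhibition of the ligand-induced calcium signal above about 50% at the single tested concentration, limit read from the data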
NRP1-CendR mod: alters CendR peptide binding to human NRP-1. inhibition, % at 25 µM. O14786. 0.85% of 360,000 active. FAM-RPARPAR peptide binding to NRP-1, fluorescence polarization. AID 602438;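 active means inhibition or corrected inhibition above about 18%, plus a signal ratio from 0.5 to 1.5, limit read from the data, passing the limit was not always enough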
FAS TE block: FAS thioesterase (human) inhibition; P49327; recombinant FAS-TE, OMFH fluorogenic substrate, fluorescence endpoint; inhibition, % at 15 µM; 0.67% of 360,000 active; AID 602261;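 active means compounds whose normalised, plate-corrected inhibition of enzyme fluorescence in the single-dose primary screen is 50% or more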;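 further: 0% = DMSO with enzyme and 100% = substrate without enzyme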
Target sequence (P49327 whole entry, looked up): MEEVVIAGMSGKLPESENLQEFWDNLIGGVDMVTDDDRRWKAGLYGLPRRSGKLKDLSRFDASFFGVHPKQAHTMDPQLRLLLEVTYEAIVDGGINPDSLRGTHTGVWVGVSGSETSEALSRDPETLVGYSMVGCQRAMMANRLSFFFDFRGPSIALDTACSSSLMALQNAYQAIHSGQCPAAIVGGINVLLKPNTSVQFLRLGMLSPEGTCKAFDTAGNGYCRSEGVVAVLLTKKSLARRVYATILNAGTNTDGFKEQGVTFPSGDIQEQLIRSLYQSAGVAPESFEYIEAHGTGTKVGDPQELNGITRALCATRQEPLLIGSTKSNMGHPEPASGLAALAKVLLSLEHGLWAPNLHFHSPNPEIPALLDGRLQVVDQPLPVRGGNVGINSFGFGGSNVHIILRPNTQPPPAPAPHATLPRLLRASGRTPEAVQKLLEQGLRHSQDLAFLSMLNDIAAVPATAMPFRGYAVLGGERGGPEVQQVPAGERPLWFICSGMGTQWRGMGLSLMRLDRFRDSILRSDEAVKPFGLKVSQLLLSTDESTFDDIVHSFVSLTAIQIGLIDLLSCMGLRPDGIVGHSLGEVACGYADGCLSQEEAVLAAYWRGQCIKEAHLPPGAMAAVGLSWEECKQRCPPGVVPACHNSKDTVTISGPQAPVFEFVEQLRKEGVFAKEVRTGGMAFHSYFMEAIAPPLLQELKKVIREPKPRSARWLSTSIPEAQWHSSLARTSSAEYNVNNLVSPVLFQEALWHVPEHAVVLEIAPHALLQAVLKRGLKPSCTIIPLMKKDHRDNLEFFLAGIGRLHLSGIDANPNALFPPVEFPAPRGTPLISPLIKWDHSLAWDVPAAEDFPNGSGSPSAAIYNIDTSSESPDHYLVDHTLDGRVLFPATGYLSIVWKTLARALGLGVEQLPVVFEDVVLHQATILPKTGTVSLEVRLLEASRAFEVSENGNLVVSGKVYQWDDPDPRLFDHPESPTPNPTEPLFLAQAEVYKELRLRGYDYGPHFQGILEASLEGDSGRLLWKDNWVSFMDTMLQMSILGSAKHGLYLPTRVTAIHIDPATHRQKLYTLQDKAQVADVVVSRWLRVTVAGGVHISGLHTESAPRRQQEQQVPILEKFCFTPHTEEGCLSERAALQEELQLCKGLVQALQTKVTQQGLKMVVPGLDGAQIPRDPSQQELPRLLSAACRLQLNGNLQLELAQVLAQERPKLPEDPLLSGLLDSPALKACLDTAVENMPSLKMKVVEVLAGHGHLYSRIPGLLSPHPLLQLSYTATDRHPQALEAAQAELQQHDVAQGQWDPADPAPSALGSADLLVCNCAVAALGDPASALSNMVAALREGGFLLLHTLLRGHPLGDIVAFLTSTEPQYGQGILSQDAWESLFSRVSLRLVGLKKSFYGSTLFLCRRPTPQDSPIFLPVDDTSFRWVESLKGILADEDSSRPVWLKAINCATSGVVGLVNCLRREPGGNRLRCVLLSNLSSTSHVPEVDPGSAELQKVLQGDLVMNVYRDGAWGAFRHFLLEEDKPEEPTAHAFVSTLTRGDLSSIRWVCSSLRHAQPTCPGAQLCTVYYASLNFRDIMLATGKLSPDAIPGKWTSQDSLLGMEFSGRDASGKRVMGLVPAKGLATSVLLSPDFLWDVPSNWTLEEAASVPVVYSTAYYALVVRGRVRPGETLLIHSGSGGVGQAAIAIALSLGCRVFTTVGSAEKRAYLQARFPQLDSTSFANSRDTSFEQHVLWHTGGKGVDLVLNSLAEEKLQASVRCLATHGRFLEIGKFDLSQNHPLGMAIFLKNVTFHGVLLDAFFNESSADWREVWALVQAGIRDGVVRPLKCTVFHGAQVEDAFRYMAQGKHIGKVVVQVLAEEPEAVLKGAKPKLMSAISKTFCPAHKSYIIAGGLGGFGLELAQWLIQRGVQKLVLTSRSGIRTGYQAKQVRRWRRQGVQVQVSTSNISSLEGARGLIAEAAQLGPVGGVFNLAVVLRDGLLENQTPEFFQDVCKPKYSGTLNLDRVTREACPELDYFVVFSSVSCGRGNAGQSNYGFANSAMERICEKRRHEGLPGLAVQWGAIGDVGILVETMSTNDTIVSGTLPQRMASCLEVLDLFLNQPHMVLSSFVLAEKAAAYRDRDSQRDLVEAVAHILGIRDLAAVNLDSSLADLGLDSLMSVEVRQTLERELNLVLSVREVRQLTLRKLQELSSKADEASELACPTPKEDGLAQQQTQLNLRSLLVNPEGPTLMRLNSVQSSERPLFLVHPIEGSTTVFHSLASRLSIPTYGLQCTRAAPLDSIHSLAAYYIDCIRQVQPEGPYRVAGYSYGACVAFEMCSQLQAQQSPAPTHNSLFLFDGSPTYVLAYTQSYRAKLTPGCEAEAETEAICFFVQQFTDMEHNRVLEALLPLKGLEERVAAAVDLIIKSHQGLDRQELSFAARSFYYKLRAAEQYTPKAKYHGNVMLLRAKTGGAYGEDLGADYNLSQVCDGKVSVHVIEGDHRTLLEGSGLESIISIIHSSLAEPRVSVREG
Starred values were filed as active, the others as inactive; i = inactive; u = inconclusive; x = no result given; + = active, no number; ! = a repeat was not active.

SMILES	Myeloid diff 2	NadD block	CRFBP-R2 block	NRP1-CendR mod	FAS TE block
CCOc1cc2[nH]c(=S)n(CCC(=O)NCc3ccco3)c(=O)c2cc1OCC	i	-3	-3	0	0
Clc1ccc(CN2CCN(c3ccccc3)CC2)cn1	i	0	9	2	2
CCOC(=O)N1CCN(C(=O)c2ccc3nc(SCc4ccc(F)cc4)n(C)c3c2)CC1	i	4	51*	-2	0
COc1ccc(C(CNC(=O)c2ccc(OCc3csc(C)n3)cc2)N2CCCC2)cc1 (stereo not drawn)	i	-4	2	-5	-7
CC(C)n1c(O)c(N=NC(=O)CNC(=O)Cc2ccc(Cl)cc2)c2ccccc21	i	-9	6	21*	16
Cc1ccc(C(=O)NCCN2C3=NC[C@H](C)N3C[C@H]2Cc2ccc(O)cc2)cc1Br	i	1	0	25*	-8
COC(=O)[C@@]12C[C@@H](CC(=O)N3CCN(C(=O)C4CC4)CC3)C(=O)N(Cc3cccc4ccccc34)C1=CCC(C)(C)C2	i	x	x	19	x
O=C(N/N=C/c1ccc(Sc2ccccn2)o1)c1cc2ccccc2cc1O	i	62*	-16	-13	9
CCn1c(=O)c(=O)[nH]c2c(=O)oc3ccc(S(=O)(=O)Nc4ccccc4)cc3c21	i	5	5	2	5
CN(C)S(=O)(=O)c1ccc(Cl)c(NC(=O)CNC2(C)CCS(=O)(=O)C2)c1 (stereo not drawn)	i	0	113*	5	-7
COc1ccc(CNc2cc([N+](=O)[O-])ccc2OC)cc1	i	5	89*	-8	34
CCOc1cc(NS(=O)(=O)c2ccc(OC)cc2)c(OCC)cc1NC(=O)c1ccco1	+	2	22	10	23
O=C1c2cccc3c([N+](=O)[O-])ccc(c23)C(=O)N1c1ccc(Cl)cn1	u	2	91*	13	-159
Cc1c(N=C2C=CC(=O)c3ccccc32)c(=O)n(-c2ccccc2)n1C	i	2	6	38*	-9
CCC1Nc2ncnc(N3CCCCC3)c2N(Cc2ccc(C)cc2)C1=O (stereo not drawn)	i	0	3	29*!	-2
O=C(NC1CC1)c1cccc(NC(=O)C2CCN(S(=O)(=O)c3ccccc3C(F)(F)F)CC2)c1	i	2	-2	-6	2
COc1cc(/C=C2\C(=N)N3N=C(S(C)(=O)=O)SC3=NC2=O)cc(OC)c1OCCOc1ccc(C)cc1	i	30*	38	-18	7
N#CCn1c(Cc2ccccc2)nc2ccccc2c1=O	i	-2	-15	-3	0
O=C(N/N=C/c1cc(Cl)cc([N+](=O)[O-])c1O)NC12CC3CC(CC(C3)C1)C2	i	40*	53*	1	36
CCCC1=C(C(=O)OCC)C(c2cccnc2)n2nc(C)nc2N1 (stereo not drawn)	i	-2	114*	-8	-3
CC(=O)Nc1ccc(S(=O)(=O)NCc2cc(=O)n(C)c(=O)n2C)cc1	i	-5	-5	-3	-6
CC(C)(C)S(=O)(=O)/C(C#N)=N/Nc1ccc(Cl)cc1	i	-5	65*	-5	-4
OC(c1ccccc1)(c1nc(-c2cc3ccccc3o2)cs1)C(F)(F)F (stereo not drawn)	i	-1	x	-10	35
Cc1ccccc1NC(=O)c1cccc(NC(=O)CCC(=O)O)c1	i	7	23	23*	3
NC(=O)Cc1ccc(Nc2nnc(-c3ccc(O)cc3)c3ccccc23)cc1	i	3	15	-2	0
SMILES	Myeloid diff 2	NadD block	CRFBP-R2 block	NRP1-CendR mod	FAS TE block
COc1ccc(/C=N/n2cnnc2)cc1Br	i	-3	-5	1	-11
O=C(CSc1nc(-c2ccccc2)cs1)NCCCN1CCCC1=O	i	-5	-3	3	-5
Cn1c(/C(C#N)=C/c2ccc(-c3ccc(S(N)(=O)=O)cc3)o2)nc2ccccc21	+	7	-31	132	-120
COC(=O)[C@@]12C[C@@H](CC(=O)NCc3cccc4ccccc34)C(=O)N(Cc3ccccc3)C1=CCC(C)(C)C2	i	x	x	-2	x
C1=CC2=NC34CCCCC3CC3=C(CCCC3)N4C2=CC1=NC1CCCCC1 (stereo not drawn)	i	1	2	-17	-8
CC(=O)n1c2ccccc2c2c1c1ccccc1n2C	i	-3	5	38*	-13
CCN1CCN(Cc2ccc(NC(=O)c3cc(NC(=O)C4=NN(c5ccccc5)C(=O)C4)cc(OC)c3)cc2C(F)(F)F)CC1	i	33*	-21	2	-9
O=C(O)CCCCCN1C(=O)/C(=C/c2cn(-c3ccccc3)nc2-c2cccs2)SC1=S	i	31*	13	-121	-45
Cc1cccc(CS(=O)(=O)Cc2ccc(C(=O)NC(C)c3ccccc3)o2)c1 (stereo not drawn)	i	-1	-4	-10	-2
COc1cccc(CNS(=O)(=O)c2c(C(=O)N3CCCCCC3)c(C)n(C)c2C)c1	i	-4	6	9	-5
Cc1cc(=O)oc2c(C)c(OCC(=O)Nc3cccnc3)ccc12	i	0	-7	4	-2
C=CCOc1c(CNc2ncn[nH]2)cccc1OCC	i	-2	-15	28*	-8
O=C1c2ccccc2S(=O)(=O)N1CC(O)Cn1ccc2ccccc21 (stereo not drawn)	+	-1	7	11	-72
CN=c1scc(C)n1/N=C/c1cc(Br)c(O)c(Br)c1	i	-3	17	1	3
N#Cc1c(NC(=O)c2ccccc2Cl)n(Cc2ccccc2)c2nc3ccccc3nc12	+	32*	3	-22	40
CCn1cc(CNC(=O)CCc2nnc(CCC3CCCCC3)o2)cn1	i	-3	-4	-2	0
CCCc1ccc(C2C3=C(CC(C)(C)CC3=O)NC3=C2C(=O)c2ccccc23)cc1 (stereo not drawn)	i	13	-31	8	30
Cc1nc2scc(-c3ccccc3)c2c(=O)n1N=C1C=CC(=O)C=C1	x	x	50	x	x
Cc1ccc(-c2cccc(C3CC=CC4C3C(=O)N(Cc3ccccc3)C4c3cc(C)ccc3F)c2)cc1 (stereo not drawn)	i	20	-8	30*	19
CC1Cc2ccccc2N1C(=O)CN(C)CC(=O)Nc1ccc(F)cc1 (stereo not drawn)	i	5	-2	3	4
CN(C)c1ccc(N=Cc2nc(-c3ccccc3)oc2OC(=O)c2cccc(Cl)c2)cc1	i	-1	-20	28*	1
CC(C)c1ccc(C(=O)Nc2ccc(N3CCOCC3)cc2)cc1	+	0	-13	-13	-3
CCOC(=O)C1CCN(S(=O)(=O)c2ccc3c(c2)CCN3C(C)=O)CC1	i	3	15	9	2
O=C(O)c1ccc(-c2ccc(/C=N/Nc3ccc([N+](=O)[O-])cc3)o2)cc1	+	2	-121	68	2
NNC(=O)Cn1c(-c2nonc2N)nc2ccccc21	i	8	10	-3	-5
O=C(C[C@H]1C[C@H](C(=O)N2CCCCC2)[C@@]2(CCc3ccccc3)c3[nH]c4ccc(Cl)cc4c3CCN2C1=O)NCc1cccc(C(F)(F)F)c1	i	28	7	-1	36
CCC(C)NC(=O)/C=C1\Sc2ccccc2NC1=O (stereo not drawn)	i	0	-15	-7	-8
O=C1C=CN2CCOCC2C1 (stereo not drawn)	i	-1	2	13	-12
